Among the data in PubChem BioAssay (Tox21) are Potency values, retold here.

Values joined by “and” are separate entries in the source; they are usually repeats but may differ in a detail not shown here. Identical values can stand only once. Inconclusive results are not listed. Some compounds were tested as several samples or in several runs, with calls that do not always agree. Active and inactive are the calls of the source. Unless noted, calls come from the whole dose curve.

Experiment [1] in a line: Nuclear factor erythroid 2-related factor 2/antioxidant responsive element (Nrf2/ARE) small molecule agonists: qHTS cell viability counter screen in human keratinocytes (AID 1919968; active = well fitted curve in the direction sought with a large enough effect in the repeat runs; an effect the other way counts as inactive or inconclusive; note: nearly all actives have a fitted effect of over 55% in size). The method, boiled down:
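Cytotoxicity was multiplexed with the Nrf2/ARE luciferase assay in the same wells. Stably transfected HaCaT keratinocytes were treated with test compounds for 23 h at 37 C. Cell viability was then measured by CellTiter-Fluor fluorescence.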
For orientation: Quantitative high-throughput screening tests each substance at several concentrations.

A short description of experiment [2]: Nuclear factor erythroid 2-related factor 2/antioxidant responsive element (Nrf2/ARE) small molecule agonists: luciferase reporter gene qHTS assay in human keratinocytes (AID 1919969). Note: nearly all actives have a fitted effect of over 35% in size. Note: potency is the fitted concentration of half-maximal effect.
Experiment [3] has as its target Gonadotropin-releasing hormone receptor (Homo sapiens) (UniProt P30968). Description: Human gonadotropin-releasing hormone receptor (GnRHR) small molecule agonists, calcium flux assay in GnRHR-HEK293 cells (AID 1920063). Note: nearly all actives have a fitted effect of over 35% in size. Note: potency is the fitted concentration of half-maximal effect. The method, boiled down: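 Agonist activity was measured as intracellular calcium flux in HEK293 cells engineered to stably express human GnRHR. After dye loading for 1 hour at 37 C, compounds in DMSO were added and fluorescence was followed for 3 minutes.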

Experiment [4] deals with KiSS-1 receptor (Homo sapiens) (UniProt Q969F8). Put plainly: Human kisspeptin (KISS1R) small molecule agonists, calcium flux assay in KISS1R-HEK293 cells (AID 1920064; active = well fitted curve in the direction sought with a large enough effect in the repeat runs; an effect the other way counts as inactive or inconclusive; note: potency is the fitted concentration of half-maximal effect). The gist of the method:
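Agonist activity is monitored as intracellular calcium rise in engineered HEK293 cells carrying human KISS1R. Cells are dye-loaded for 1 h at 37 C before compound addition, and fluorescence is recorded for 3 min.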
A general note: Calcium assays in cells follow changes in intracellular calcium, usually with a dye or a luminescent sensor.

A short description of experiment [5]: G protein-coupled receptor (GPCR) small molecule agonists, calcium flux assay: HEK293 wild type cell line counter screen (AID 1920065). Note: potency is the fitted concentration of half-maximal effect. The gist of the method:
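Seed cells, incubate 18 h (37 C, 5% CO2); add calcium dye, 1 h at 37 C; pin-transfer compounds, ATP control or DMSO; read fluorescence 480/540 nm each second for 3 min.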

The nature of experiment [6]: p53 small molecule agonists, cell-based qHTS assay with human liver microsomes: qHTS cell viability counter screen (AID 1963579). Note: nearly all actives have a fitted effect of over 45% in size. The method, boiled down:
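Seed p53RE-bla cells at 4,000 per well; incubate 5 h at 37 C; add compound, human liver microsomes and NADPH; incubate 16 h at 37 C; add CellTiter-Glo; after 30 min at room temperature, read luminescence.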

The nature of experiment [7]: p53 small molecule agonists, cell-based qHTS assay with rat liver microsomes: qHTS cell viability counter screen (AID 1963580). Note: nearly all actives have a fitted effect of over 45% in size. The method, boiled down:
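Counter screen for cytotoxicity under metabolic activation: rat liver microsomes and NADPH, 0.5 mg/mL final each, added with compounds to p53RE-bla HCT-116 cells; 16 h at 37 C, then ATP luminescence read.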

Experiment [8] is described as follows: p53 small molecule agonists, cell-based qHTS assay: qHTS cell viability counter screen (AID 1963581). Note: nearly all actives have a fitted effect of over 45% in size. The gist of the method: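 Viability was counter-screened in parallel with the p53 agonist reporter by measuring intracellular ATP luminescence in the same HCT-116 p53RE-bla wells after 16 h compound treatment at 37 C.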
Experiment [9] is described as follows: p53 small molecule agonists, cell-based qHTS assay (AID 1963582; active = well fitted activation curve with a large enough effect in the signal ratio in the repeat runs, not every such curve was filed as active; the % refers to the signal ratio). The method, boiled down: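 Cells carrying a p53-responsive bla reporter are treated with test compounds for 16 h at 37 C; beta-lactamase activity is then detected with LiveBLAzer B/G FRET substrate after 2 h at room temperature.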
For experiment [10], the target named is 5-hydroxytryptamine receptor 2A (Homo sapiens) (UniProt P28223). Put plainly: 5-hydroxytryptamine receptor 2A (HTR2A) small molecule antagonists, cell-based qHTS assay (AID 1963586). Note: nearly all actives have a fitted effect of over 45% in size. The gist of the method:
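CHO cells stably expressing human HTR2A were plated for 18 h at 37 C, then loaded with calcium dye for 1 h. Compounds were preincubated 5 min at room temperature before DOI (4 nM solution) was added. Kinetic fluorescence was read for 3 min.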

Experiment [11] deals with Muscarinic acetylcholine receptor M1 (Homo sapiens) (UniProt P11229). Description: Cholinergic receptor muscarinic 1 (CHRM1) small molecule antagonists, cell-based qHTS assay (AID 1963588). Note: nearly all actives have a fitted effect of over 40% in size. The method, boiled down:
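Compounds were tested at 15 concentrations in three independent runs. Dye-loaded CHRM1-CHO cells were exposed 5 min at room temperature before stimulation by acetylcholine added at 50nM. Intracellular calcium was read kinetically on FDSS for 3 min.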

Experiment [12] has the same target. Put plainly: Cholinergic receptor muscarinic 1 (CHRM1) small molecule agonists, cell-based qHTS assay (AID 1963589). Note: nearly all actives have a fitted effect of over 35% in size. The gist of the method: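 Cells were plated and incubated 18 h at 37 C/5% CO2, loaded with calcium dye for 1 h at 37 C, then treated with compounds in DMSO. Fluorescence was recorded kinetically at 1 sec intervals.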
A short description of experiment [13]: cAMP Responsive Elements (CRE) small molecule agonists, cell-based qHTS assay (AID 1963590). The gist of the method:
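Cells carrying a CRE-driven beta-lactamase reporter (HEK 293T) are seeded, incubated overnight (18 h), and treated with test compounds for 3 h at 37 C; reporter activity is then detected with a FRET substrate after 2 h at room temperature.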

Experiment [14] is described as follows: cAMP Responsive Elements (CRE) small molecule antagonists, cell-based qHTS assay (AID 1963591; active = well fitted inhibition curve with a large enough effect in the signal ratio in the repeat runs, not every such curve was filed as active; the % refers to the signal ratio). The method, boiled down:
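Cells (CRE-bla HEK 293T, DMEM with 10% dialyzed FBS and 25 mM HEPES) are seeded and incubated 18 h. Compounds are added with NKH477 agonist at 0.25 uM final for 3 h, then FRET substrate for 2 h.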

Experiment [15] has as its target Beta-2 adrenergic receptor (Homo sapiens) (UniProt P07550). Description: Adrenergic beta2 receptor (ADRB2) small molecule antagonists, cell-based qHTS assay (AID 1963592). Note: series mostly up to about 92 µM; nearly all actives have a fitted effect of over 50% in size. The gist of the method: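 Assay format: CHO-ADRB2 cells, 18-20hr seeding at 37C/5% CO2, then compound plus 1nM isoproterenol agonist mix for 0.5hr RT. Homogeneous time-resolved fluorescence cAMP detection after 1hr, expressed as 665/615 nm ratio.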

In experiment [16] the target is D(2) dopamine receptor (Homo sapiens) (UniProt P14416). Put plainly: Dopamine D2 receptor (DRD2) small molecule agonists, cell-based qHTS assay (AID 1963594). Note: nearly all actives have a fitted effect of over 35% in size. The gist of the method: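 HEK293 cells stably expressing DRD2 were cultured 24 h at 37 C, then given Ro20-1724 (0.1 mM final) and compounds for 10 min at room temperature. NKH477 (200nM) was then added for 30 min. cAMP was read by HTRF.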

Experiment [17] is described as follows: p53 small molecule agonists, cell-based qHTS assay with rat liver microsomes (AID 1963578). The method, boiled down: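 Fluorescence from a beta-lactamase reporter under a p53 response element was measured after cells had been incubated 16 h at 37 C with test compound and rat liver microsomes plus NADPH (0.5 mg/mL final each).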
Experiment [18] concerns the target 5-hydroxytryptamine receptor 2A (Homo sapiens) (UniProt P28223). Put plainly: 5-hydroxytryptamine receptor 2A (HTR2A) small molecule agonists, cell-based qHTS assay (AID 1963587). Note: nearly all actives have a fitted effect of over 30% in size. The gist of the method:
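HTR2A-CHO cells, plated 18 h at 37 C/5% CO2, dye-loaded 1 h at 37 C; compounds in DMSO added by pin tool (agonist mode). Intracellular calcium flux read as kinetic fluorescence on FDSS over 2 min at 1 s intervals.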

Experiment [19] addresses D(2) dopamine receptor (Homo sapiens) (UniProt P14416). Put plainly: Dopamine D2 receptor (DRD2) small molecule antagonists, cell-based qHTS assay (AID 1963595; active = well fitted inhibition curve with a large enough effect in the signal ratio in the repeat runs, with a control signal flat; the % refers to the signal ratio). The method, boiled down: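 Antagonist mode in DRD2-HEK293 cells: after compound addition with 0.1 mM Ro20-1724, cells received quinpirole (12 nM) and NKH477 (200 nM) for 30 min at room temperature; HTRF cAMP read after 1 h detection.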

Experiment [20] addresses Beta-2 adrenergic receptor (Homo sapiens) (UniProt P07550). Description: Adrenergic beta2 receptor (ADRB2) small molecule agonists, cell-based qHTS assay (AID 1963593).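 Note: CHO cells stably overexpressing human ADRB2.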 The method, boiled down: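 CHO cells stably over-expressing ADRB2 were plated overnight at 37C, then dosed with compounds plus a stimulation mix containing 100uM IBMX and 25uM Ro-20-1724 for 0.5hr at room temperature. cAMP was measured by HTRF competition, 1hr.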

KiSS-1 receptor (Homo sapiens), sequence (Q969F8 whole entry, looked up): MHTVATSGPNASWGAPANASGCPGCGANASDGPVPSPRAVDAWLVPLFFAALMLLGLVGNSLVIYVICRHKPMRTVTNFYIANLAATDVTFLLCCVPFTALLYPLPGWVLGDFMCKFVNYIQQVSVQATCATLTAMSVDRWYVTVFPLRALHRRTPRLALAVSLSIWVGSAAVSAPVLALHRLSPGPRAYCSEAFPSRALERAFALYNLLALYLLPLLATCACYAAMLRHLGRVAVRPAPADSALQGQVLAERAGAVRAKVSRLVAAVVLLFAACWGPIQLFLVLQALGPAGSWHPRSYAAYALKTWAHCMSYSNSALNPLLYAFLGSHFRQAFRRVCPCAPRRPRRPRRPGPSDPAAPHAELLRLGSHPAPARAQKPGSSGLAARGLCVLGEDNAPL
Beta-2 adrenergic receptor (Homo sapiens), sequence (P07550 whole entry, looked up): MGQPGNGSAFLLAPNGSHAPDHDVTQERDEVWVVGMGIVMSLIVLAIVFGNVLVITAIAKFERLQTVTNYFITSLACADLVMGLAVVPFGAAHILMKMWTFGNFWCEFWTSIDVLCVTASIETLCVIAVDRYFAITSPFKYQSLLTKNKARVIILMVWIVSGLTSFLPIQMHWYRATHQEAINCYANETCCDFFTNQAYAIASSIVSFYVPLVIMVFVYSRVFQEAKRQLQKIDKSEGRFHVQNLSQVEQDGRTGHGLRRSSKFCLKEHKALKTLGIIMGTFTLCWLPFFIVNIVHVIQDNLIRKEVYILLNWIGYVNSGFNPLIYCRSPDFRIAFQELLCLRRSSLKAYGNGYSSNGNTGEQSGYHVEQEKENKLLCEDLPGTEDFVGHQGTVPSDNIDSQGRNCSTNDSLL
D(2) dopamine receptor (Homo sapiens), sequence (P14416 whole entry, looked up): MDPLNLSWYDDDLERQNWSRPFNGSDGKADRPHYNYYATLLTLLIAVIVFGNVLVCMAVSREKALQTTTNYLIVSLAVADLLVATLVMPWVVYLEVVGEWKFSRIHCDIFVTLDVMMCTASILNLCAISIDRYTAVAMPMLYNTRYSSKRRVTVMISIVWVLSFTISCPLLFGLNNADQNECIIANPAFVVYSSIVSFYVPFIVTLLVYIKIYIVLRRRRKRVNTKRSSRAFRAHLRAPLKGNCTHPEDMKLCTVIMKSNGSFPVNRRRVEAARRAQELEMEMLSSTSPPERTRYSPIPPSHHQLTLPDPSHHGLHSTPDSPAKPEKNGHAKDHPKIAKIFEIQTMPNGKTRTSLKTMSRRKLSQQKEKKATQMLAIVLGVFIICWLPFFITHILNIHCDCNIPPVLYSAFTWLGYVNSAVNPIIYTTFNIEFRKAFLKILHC
5-hydroxytryptamine receptor 2A (Homo sapiens), sequence (P28223 whole entry, looked up): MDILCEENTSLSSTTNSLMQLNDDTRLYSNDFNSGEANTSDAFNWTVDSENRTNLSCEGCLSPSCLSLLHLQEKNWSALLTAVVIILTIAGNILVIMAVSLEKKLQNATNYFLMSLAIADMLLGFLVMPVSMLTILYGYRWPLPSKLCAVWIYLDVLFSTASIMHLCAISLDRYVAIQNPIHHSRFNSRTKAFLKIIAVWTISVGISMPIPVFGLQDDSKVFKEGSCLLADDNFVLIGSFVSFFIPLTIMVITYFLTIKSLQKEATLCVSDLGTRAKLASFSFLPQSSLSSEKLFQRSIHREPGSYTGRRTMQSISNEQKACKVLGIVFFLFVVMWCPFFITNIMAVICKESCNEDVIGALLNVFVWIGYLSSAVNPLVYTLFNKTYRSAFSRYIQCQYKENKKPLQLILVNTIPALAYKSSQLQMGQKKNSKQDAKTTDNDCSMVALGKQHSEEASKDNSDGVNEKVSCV
Gonadotropin-releasing hormone receptor (Homo sapiens), sequence (P30968 whole entry, looked up): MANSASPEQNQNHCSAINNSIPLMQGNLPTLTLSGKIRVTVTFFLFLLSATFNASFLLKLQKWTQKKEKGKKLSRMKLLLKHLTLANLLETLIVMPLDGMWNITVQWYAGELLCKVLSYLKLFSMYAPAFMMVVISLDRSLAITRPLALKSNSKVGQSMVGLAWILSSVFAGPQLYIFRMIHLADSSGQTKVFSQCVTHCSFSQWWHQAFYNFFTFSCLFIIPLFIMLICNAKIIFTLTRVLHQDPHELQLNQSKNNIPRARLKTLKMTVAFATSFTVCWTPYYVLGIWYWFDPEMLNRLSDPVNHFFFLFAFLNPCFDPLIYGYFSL
Muscarinic acetylcholine receptor M1 (Homo sapiens), sequence (P11229 whole entry, looked up): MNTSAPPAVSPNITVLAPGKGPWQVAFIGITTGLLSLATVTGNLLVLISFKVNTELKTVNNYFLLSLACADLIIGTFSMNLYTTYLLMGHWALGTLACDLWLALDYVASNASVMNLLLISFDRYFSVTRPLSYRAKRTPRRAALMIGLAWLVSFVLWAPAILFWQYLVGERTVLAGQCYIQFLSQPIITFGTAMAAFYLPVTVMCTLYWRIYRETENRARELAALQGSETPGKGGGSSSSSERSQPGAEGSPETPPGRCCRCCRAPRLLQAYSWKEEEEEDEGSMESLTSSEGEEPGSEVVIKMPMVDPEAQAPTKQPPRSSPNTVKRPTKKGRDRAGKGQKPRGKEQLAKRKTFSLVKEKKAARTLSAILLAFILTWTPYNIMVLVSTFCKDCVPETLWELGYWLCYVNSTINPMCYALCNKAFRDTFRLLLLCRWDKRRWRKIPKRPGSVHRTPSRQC

For the compound `Cc1cc(O)cc2c1O[C@](C)(CCC[C@H](C)CCC[C@H](C)CCCC(C)C)CC2`, the Potency result in [1], in [2], in experiment [3], in experiment [4], in [5] and in [6] was “inactive” throughout. Further, the Potency result in experiment [7], in [8], in experiment [9], in experiment [10], in experiment [11] and in experiment [12] was “inactive” throughout. In addition, the Potency result in [13], in experiment [14], in experiment [15] and in experiment [16] was “inactive” each time.

For `C=CC(C)(O)CC/C=C(/C)CCC=C(C)C` (stereo not given), the Potency result in experiment [1], in [2], in experiment [3], in [4], in [5] and in experiment [17] was “inactive” in each case. For the same compound, the Potency entry in experiment [6], in [7], in experiment [8], in [9], in experiment [10] and in [18] was “inactive” throughout. The Potency result in [11], in experiment [12], in experiment [13], in experiment [14], in experiment [15] and in [16] was “inactive” in each case. Also, the Potency entry in experiment [19] was “inactive”.

For the compound `NC(=Nc1ccccc1)Nc1ccccc1`, the Potency result in [1], in experiment [17], in [6], in [7], in [13] and in experiment [14] was “inactive” each time. Also, the Potency result in experiment [15], in experiment [16] and in experiment [19] was “inactive” each time. The Potency in experiment [2] was 19.3 µM (active) and inactive; in [3], 5.49 µM (active) and 15.1 µM (active); in experiment [4], 21.4 µM (active) and 23.9 µM (active); in experiment [5] it was 15.5 µM (active).

For `O=C(O[C@@H]1Cc2c(O)cc(O)cc2O[C@@H]1c1cc(O)c(O)c(O)c1)c1cc(O)c(O)c(O)c1`, the Potency result in [1], in [2], in experiment [3], in experiment [4], in experiment [5] and in experiment [17] was “inactive” each time. For the same compound, the Potency result in [6], in experiment [8], in experiment [9], in experiment [18], in [11] and in [14] was “inactive” each time. Also, the Potency entry in experiment [15] and in experiment [16] was “inactive” each time.

For `CNc1ccccc1`, the Potency entry in experiment [1], in [2], in experiment [3], in [4], in experiment [5] and in [17] was “inactive” throughout. Also, the Potency entry in [6], in [7], in experiment [8], in [10], in [18] and in experiment [11] was “inactive” in each case. For the same compound, the Potency entry in experiment [12], in experiment [13], in experiment [14], in experiment [15], in experiment [20] and in experiment [16] was “inactive” each time. Also, in experiment [19], the Potency entry was “inactive”.

As to `CCCO`, the Potency result in experiment [1], in [2], in experiment [3], in experiment [4], in experiment [5] and in [17] was “inactive” throughout. Moreover, the Potency result in [7], in experiment [8], in experiment [9], in experiment [10], in [11] and in [12] was “inactive” in each case. For the same compound, the Potency result in experiment [13], in experiment [14], in experiment [15], in experiment [20], in [16] and in experiment [19] was “inactive” each time.

Take `NS(=O)(=O)c1ccccc1Cl`: the Potency result in experiment [1], in experiment [2], in experiment [3], in [4], in experiment [5] and in [17] was “inactive” throughout. Besides, the Potency result in experiment [6], in experiment [8], in experiment [9], in experiment [10], in experiment [18] and in experiment [11] was “inactive” in each case. Moreover, the Potency result in experiment [12], in experiment [13], in experiment [14], in experiment [15], in experiment [20] and in experiment [16] was “inactive” each time.

For `CC(C)c1cccc(O)c1`, the Potency result in [1], in [2], in experiment [3], in experiment [4], in experiment [5] and in experiment [17] was “inactive” in each case. Further, the Potency result in experiment [6], in experiment [8], in [9], in experiment [10], in experiment [11] and in [12] was “inactive” in each case. Besides, the Potency result in experiment [13], in experiment [14], in experiment [15], in experiment [20], in experiment [16] and in experiment [19] was “inactive” each time.
